This is part of a sample that, as a whole, favours compounds with a hit. Of some 83,000 tested, about 20% had one in any assay.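 Interpretation: 100, growth as untreated; towards 0, rising growth inhibition; 0, no net growth; 0 to -100, cell death. Compounds scoring below 10 were considered active.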 Unmarked numbers belong to inactive results. The source made the active and inactive calls.
Assays:
Assay in all cases: NCI-60 one-dose screen, 48 h (100 = growth as untreated, 0 = no growth, -100 = all killed)
Conditions in all cases: 10 µM unless noted
RPMI-8226 leukemia = tested on: RPMI-8226 leukemia
OVCAR-8 ovarian = tested on: OVCAR-8 ovarian
OVCAR-5 ovarian = tested on: OVCAR-5 ovarian
OVCAR-4 ovarian = tested on: OVCAR-4 ovarian
SK-OV-3 ovarian = tested on: SK-OV-3 ovarian
IGROV1 ovarian = tested on: IGROV1 ovarian
HS 578T breast = tested on: HS 578T breast
NCI/ADR-RES ovarian = tested on: NCI/ADR-RES ovarian
T-47D breast = tested on: T-47D breast
BT-549 breast = tested on: BT-549 breast
MDA-MB-435 melanoma = tested on: MDA-MB-435 melanoma
SW-620 colon = tested on: SW-620 colon
MCF7 breast = tested on: MCF7 breast
HCT-116 colon = tested on: HCT-116 colon
HCC-2998 colon = tested on: HCC-2998 colon
KM12 colon = tested on: KM12 colon

| Compound | growth (RPMI-8226 leukemia) | growth (OVCAR-8 ovarian) | growth (OVCAR-5 ovarian) | growth (OVCAR-4 ovarian) | growth (SK-OV-3 ovarian) | growth (IGROV1 ovarian) | growth (HS 578T breast) [%] | growth (NCI/ADR-RES ovarian) | growth (T-47D breast) | growth (BT-549 breast) | growth (MDA-MB-435 melanoma) | growth (SW-620 colon) | growth (MCF7 breast) | growth (HCT-116 colon) | growth (HCC-2998 colon) | growth (KM12 colon) |
| --- | --- | --- | --- | --- | --- | --- | --- | --- | --- | --- | --- | --- | --- | --- | --- | --- |
| CC1(C)CC[C@]2(C(=O)N3CCCN(CC#N)CC3)CC[C@]3(C)C(=CC[C@@H]4[C@@]5(C)CC[C@H](O)C(C)(C)[C@@H]5CC[C@]43C)[C@H]2C1 | 19.9% | 55.7% | 84.1% | 86.7% | 83.7% | 66.1% | 78.8 | 57.2% | 52.1% | 61.4% | 59.8% | 27.8% | 5.68% (active) | -47.6% (active) | 71.2% | 54.1% |
| C=C(C)[C@@H]1CC[C@]2(C)[C@H](CC=C3[C@@H]4CC(C)(C)CC[C@]4(C(=O)NCC#CCN4CCN(C)CC4)CC[C@]32C)[C@@]1(C)CCC#N | 42.4% | 85.9% | 89.8% | 70.6% | 94.5% | 54.3% | 71.7 | 62.5% | 61.7% | 69.3% | 24.2% | 43.8% | 27% | 17.5% | 55.2% | 43.6% |
| Cc1ccc(-c2nnc3sc(C4=Cc5ccccc5OC=C4)nn23)cc1 | 101% | 89.8% | 98% | 99.2% | 118% | 109% | 112 | 98.2% | 91.6% | 95.7% | 93.7% | 99.9% | 88.9% | 104% | 101% | 106% |
| O=C(Cn1cc(CN2C(=O)c3ccc([N+](=O)[O-])cc3C2=O)nn1)Nc1ccc(F)cc1Cl | 100% | 96.8% | 102% | 106% | 89.7% | 100% | 111 | 98.3% | 95.4% | 92.4% | 101% | 99.6% | 93.3% | 102% | 100% | 105% |
| CS(=O)(=O)c1nccc(-c2c(-c3ccc(F)c(OCCc4ccccc4)c3)nc3sccn23)n1 | 54.7% | 87.5% | 100% | 98.4% | 121% | 59.3% | 113 | 95.9% | -4.49% (active) | 104% | 104% | 103% | 4.77% (active) | 92.5% | -46.4% (active) | 77.5% |
| C=CCn1c(SCC(=O)Nc2cccc(C(=O)/C=C/c3ccc(Br)cc3)c2)nc2ccccc2c1=O | -3.89% (active) | 81.6% | 96.2% | 87.9% | 108% | 93.6% | 83.3 | 91.5% | 76% | 45.8% | 86.9% | 76.3% | 26.6% | 8.62% (active) | 93.8% | 81.3% |
| O=C(Cn1cc(CN2C(=O)c3ccc([N+](=O)[O-])cc3C2=O)nn1)Nc1ccccc1Br | 102% | 116% | 106% | 113% | 90.5% | 97.5% | 110 | 99.3% | 104% | 115% | 109% | 97.4% | 94.3% | 98.8% | 101% | 102% |
| COc1cnc2c(c1)C(=O)c1c-2n(CCCn2ccnc2)c(=O)c2cc(OC)c(OC)cc12 | -26.7% (active) | -93.9% (active) | -40.7% (active) | -18.3% (active) | -31.8% (active) | -20.6% (active) | 57.1 | 1.35% (active) | -61.3% (active) | -0.217% (active) | 20.5% | -77.7% (active) | -61.8% (active) | -90.2% (active) | 24.6% | 27.1% |
| COc1ccc(/C(C)=C(\c2ccc(Cl)cc2)c2ccc(OCCN)cc2)cc1 | 67.1% | 88.7% | 83.8% | 90.3% | 131% | 77.8% | 89 | 89.1% | 95.2% | 91.7% | 76.9% | 36.4% | 72.4% | 42.3% | 30.2% | 78.2% |
| C/C(=C(/c1ccc(O)cc1)c1ccc(OCCN2CCCC2)cc1)c1ccc(Cl)cc1 | -4.71% (active) | 64.6% | – | 65.4% | 76.7% | 55.4% | 48.4 | 64.2% | 24.9% | 89.6% | 20% | -57.1% (active) | 5.58% (active) | 36.6% | – | 46.5% |
| CCOC(=O)CC(=O)CSC1=NC2C(NN1)N(C)C(=O)N2C (centres undefined) | 56% | 66.8% | 88.6% | – | 114% | 91.2% | 94.4 | 80.1% | 31.8% | 101% | 94.6% | 75.8% | 10.9% | 9.01% (active) | 105% | 101% |
| COc1ccc(C2CC(c3ccc(Nc4nc(NCCO)nc(Nc5ccc(Cl)cc5)n4)cc3)=Nc3c(N)nc(N)nc3N2)cc1 (centres undefined) | -4.52% (active) | 40% | 121% | 66.9% | 112% | 74% | – | 76% | 72.1% | 77.5% | 74.9% | 41.2% | -71.8% (active) | -80.3% (active) | 93.5% | 55.4% |
| C=CCn1c(SCC(=O)Nc2cccc(C(=O)/C=C/c3ccccc3)c2)nc2ccccc2c1=O | 2.15% (active) | 83.3% | 101% | 88% | 122% | 87.6% | 99.2 | 87.1% | 78.4% | 107% | – | 12.2% | 18.3% | – | 96% | 57.5% |
| CCN1CCN(Cc2ccc(C(=O)Nc3nc4ccc(Oc5ccnc(C(=O)NC)c5)cc4s3)cc2C(F)(F)F)CC1 | 26.4% | 60.8% | 76.7% | 61% | 83.7% | 70.3% | 51.9 | 67% | 18.7% | 45.3% | 46% | -17.2% (active) | 16.3% | 18% | 62.8% | 48.4% |
| Cn1cc(-c2nn3cc(-c4cccnc4)nc3s2)c2cc(F)ccc21 | 93.9% | 81.8% | 91.5% | – | 77.4% | 74.5% | 84.6 | 75.7% | 65% | 92% | 29.7% | 80.3% | 37.8% | 91% | 96.6% | 76.4% |
| N#C/C(=C\c1ccc(-c2ccc(F)cc2)o1)C(=O)Nc1ncc(Cc2ccc(Cl)cc2Cl)s1 | 25.3% | 6.14% (active) | 26% | -40.3% (active) | 107% | -1.72% (active) | 10.7 | 6.32% (active) | -5.01% (active) | -15.8% (active) | -20.4% (active) | -67.1% (active) | -5.46% (active) | – | 79.8% | 13.4% |
| Nc1nc(N)c2c(n1)NC(c1ccc(Cl)cc1)CC(c1ccc(Nc3nc(NCCO)nc(Nc4ccc(Cl)cc4)n3)cc1)=N2 (centres undefined) | -32.5% (active) | 17.6% | 84.8% | 34.6% | 100% | – | 55.7 | 56.5% | 51.9% | 58.3% | 5.23% (active) | -36.2% (active) | -75.1% (active) | – | 18.6% | 11.5% |
| C/C(Cc1ccc(Cl)cc1)=C(/c1ccccc1)c1ccc(OCCN)cc1 | 101% | 101% | 97.4% | 101% | 117% | 98.3% | 97.1 | 94.8% | 101% | 95.3% | 95.1% | 102% | 99.9% | 102% | 99% | 103% |
| N#Cc1ccc(S(=O)(=O)Nc2ccc(-c3cnc(N)[nH]3)cc2)cc1 | 104% | 101% | 98.9% | 104% | 106% | – | 98.3 | 102% | 101% | 107% | 108% | 102% | 90.7% | 107% | 105% | 103% |
| Cc1ccc(C2CC(c3ccc(Nc4nc(NCCO)nc(Nc5ccc(Cl)cc5)n4)cc3)=Nc3c(N)nc(N)nc3N2)cc1 (centres undefined) | -55.4% (active) | -81% (active) | -63.3% (active) | -54.4% (active) | 114% | -63.3% (active) | 11.9 | -39.8% (active) | 60.1% | 80.7% | -93.1% (active) | -88.9% (active) | -68.4% (active) | -97% (active) | – | -88% (active) |
| COc1cc2c3c(n(CCCNC4CCC4)c(=O)c2cc1OC)-c1cc2c(cc1C3=O)OCO2 | -39.1% (active) | -49.8% (active) | -72.4% (active) | -57.9% (active) | 23.4% | -53.3% (active) | 84.1 | -32.4% (active) | 53.5% | 76% | – | -15.4% (active) | -71.5% (active) | -48.4% (active) | -89.3% (active) | 38.7% |
| COc1cc2c3c(n(CCCNCC4CC4)c(=O)c2cc1OC)-c1cc2c(cc1C3=O)OCO2 | -42.8% (active) | -60.5% (active) | -66.8% (active) | 1.27% (active) | 8.75% (active) | 56% | 95.3 | -13.6% (active) | 50.6% | 66.1% | 65% | -20.1% (active) | -77.4% (active) | -85.1% (active) | 69.1% | 65.1% |
| Cn1c2ccc(Br)cc2c2c3c(c4c5cc(F)ccc5oc4c21)C(=O)N(O)C3=O | 76.7% | 75.1% | 108% | 103% | 90.2% | 63.5% | 92.8 | 75.5% | 63% | 89.4% | 101% | 54.5% | 41.3% | 75% | 94.6% | 92.6% |
| COc1ccc([C@@H]2[C@@H](O)C(=O)N2c2cc(OC)c(OC)c(OC)c2)cc1Cl | 28.4% | -11.7% (active) | 28.9% | 68.7% | 23.9% | 27.1% | – | -21.2% (active) | 103% | -9.18% (active) | -8.49% (active) | 17.9% | 11.5% | 2.44% (active) | 8.34% (active) | 13.2% |
| COc1ccc2oc3c4[nH]c5ccccc5c4c4c(c3c2c1)C(=O)N(O)C4=O | 91.9% | 102% | 109% | – | 98.9% | 94.9% | 89.9 | 101% | 97.7% | 104% | 106% | 92.1% | 90.3% | 104% | 101% | – |
| Cn1c2ccccc2c2c3c(c4c5ccc(Br)cc5oc4c21)C(=O)N(O)C3=O | 64.6% | 73.1% | 110% | 85.3% | 101% | 69.7% | 102 | 92.5% | 19.5% | 64.9% | 88.5% | 59.3% | 19.2% | – | 91.8% | 92.4% |
| Cc1ccc(-c2cc(-c3cccc4ccccc34)n3c(n2)nc2ccccc23)cc1 | 65.2% | 58.4% | 92.7% | 79.6% | 100% | 59.5% | 56.5 | 67.7% | 54.1% | 69.1% | 65% | 45.2% | 22.6% | 43.4% | 92% | 78.9% |
| Cn1cc(-c2nn3c(=O)cc(-c4ccccc4)nc3s2)c2cc(F)ccc21 | 69.2% | 36.6% | 75.1% | 47.5% | 68.4% | 65.2% | 60.9 | 42.2% | 64.2% | 67% | -5.19% (active) | 41.9% | 34.5% | – | 79.5% | 55.2% |
| COCCOc1ccc(-c2csc(NC(C)=O)n2)cc1NS(=O)(=O)c1cccc2c(N(C)C)cccc12 | 69.6% | 97.6% | – | 86.8% | 119% | 77.1% | 88 | 84.4% | 67.7% | 105% | 105% | 111% | 85% | 88.2% | 113% | – |
